# Source: article PMC7862700, “An all-to-all approach to the identification of sequence-specific readers for epigenetic DNA modifications on cytosine”
# Legend:
# Experiment in all cases: DAPPL (digital affinity profiling via proximity ligation, sequencing); 10 mM Tris-HCl pH 7.5, 50 mM NaCl, 1 mM DTT, 4% glycerol, room temperature, 30 min; GST-TFs on glutathione beads, 16-mer random dsDNA library, 0.1% formaldehyde crosslink after washing; high values mean tight binding
# FLI1 = biological target: T1, FLI1 (Homo sapiens, UniProt Q01543 1-452); settings: protein: recombinant; tags: N-terminal GST; dsDNA, one strand shown
# T1 sequence: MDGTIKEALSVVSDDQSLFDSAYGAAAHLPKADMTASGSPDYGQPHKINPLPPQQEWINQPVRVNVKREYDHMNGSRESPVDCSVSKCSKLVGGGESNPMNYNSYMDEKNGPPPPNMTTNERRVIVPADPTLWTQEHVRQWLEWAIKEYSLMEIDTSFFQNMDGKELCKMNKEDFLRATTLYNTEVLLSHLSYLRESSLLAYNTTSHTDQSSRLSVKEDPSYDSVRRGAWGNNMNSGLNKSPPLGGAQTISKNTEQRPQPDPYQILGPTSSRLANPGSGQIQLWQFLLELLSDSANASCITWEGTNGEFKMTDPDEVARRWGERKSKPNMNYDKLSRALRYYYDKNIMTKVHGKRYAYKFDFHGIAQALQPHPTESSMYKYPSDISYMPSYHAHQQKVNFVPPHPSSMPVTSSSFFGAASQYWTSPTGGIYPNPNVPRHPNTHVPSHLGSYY
# Method in brief: (§1)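 Human transcription factors fused to GST were expressed in yeast, captured on glutathione beads, given DNA barcodes and pooled with a GST-only negative control. Pools were incubated with 200 nmole of a 16-mer random double-stranded DNA library in Tris/NaCl/DTT/glycerol buffer at room temperature for 30 min. They were then washed, crosslinked with 0.1% formaldehyde, proximity-ligated (BsaI/T4 ligase, 1 h, 37 °C), PCR-amplified and sequenced on an Illumina NextSeq500. Binding signal is each 6-mer's read frequency for a factor divided by its frequency for the GST control.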
# ELK1 = biological target: T2, ELK1 (Homo sapiens, UniProt P19419 1-428); settings: protein: recombinant; tags: N-terminal GST; dsDNA, one strand shown
# T2 sequence: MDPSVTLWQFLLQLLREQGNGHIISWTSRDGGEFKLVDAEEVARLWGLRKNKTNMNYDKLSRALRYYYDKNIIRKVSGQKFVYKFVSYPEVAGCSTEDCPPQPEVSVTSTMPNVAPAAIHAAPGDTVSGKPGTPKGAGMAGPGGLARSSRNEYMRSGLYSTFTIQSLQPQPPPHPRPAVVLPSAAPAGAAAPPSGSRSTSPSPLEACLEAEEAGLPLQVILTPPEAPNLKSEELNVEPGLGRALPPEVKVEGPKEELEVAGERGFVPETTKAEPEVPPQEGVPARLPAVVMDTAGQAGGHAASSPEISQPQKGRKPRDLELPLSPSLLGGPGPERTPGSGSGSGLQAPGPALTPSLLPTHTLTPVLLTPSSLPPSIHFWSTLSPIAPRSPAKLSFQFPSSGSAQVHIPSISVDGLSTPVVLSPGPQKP
# Method in brief: as §1
# GABPA = biological target: T3, GABPA (Homo sapiens, UniProt Q06546 1-454); settings: protein: recombinant; tags: N-terminal GST; dsDNA, one strand shown
# T3 sequence: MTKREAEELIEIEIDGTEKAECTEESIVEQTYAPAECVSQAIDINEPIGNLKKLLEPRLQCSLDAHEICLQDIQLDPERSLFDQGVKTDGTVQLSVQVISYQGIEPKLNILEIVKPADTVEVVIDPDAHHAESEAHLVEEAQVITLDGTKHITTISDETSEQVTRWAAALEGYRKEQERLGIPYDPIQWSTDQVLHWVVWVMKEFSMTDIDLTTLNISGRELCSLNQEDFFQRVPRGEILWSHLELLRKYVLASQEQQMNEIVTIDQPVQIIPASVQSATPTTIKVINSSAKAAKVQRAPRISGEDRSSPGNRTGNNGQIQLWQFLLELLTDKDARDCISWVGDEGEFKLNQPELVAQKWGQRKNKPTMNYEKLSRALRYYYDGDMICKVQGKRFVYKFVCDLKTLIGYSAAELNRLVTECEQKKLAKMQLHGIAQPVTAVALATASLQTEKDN
# Method in brief: as §1
# ERG = biological target: T4, ERG (Homo sapiens, UniProt P11308 1-479); settings: protein: recombinant; tags: N-terminal GST; dsDNA, one strand shown
# T4 sequence: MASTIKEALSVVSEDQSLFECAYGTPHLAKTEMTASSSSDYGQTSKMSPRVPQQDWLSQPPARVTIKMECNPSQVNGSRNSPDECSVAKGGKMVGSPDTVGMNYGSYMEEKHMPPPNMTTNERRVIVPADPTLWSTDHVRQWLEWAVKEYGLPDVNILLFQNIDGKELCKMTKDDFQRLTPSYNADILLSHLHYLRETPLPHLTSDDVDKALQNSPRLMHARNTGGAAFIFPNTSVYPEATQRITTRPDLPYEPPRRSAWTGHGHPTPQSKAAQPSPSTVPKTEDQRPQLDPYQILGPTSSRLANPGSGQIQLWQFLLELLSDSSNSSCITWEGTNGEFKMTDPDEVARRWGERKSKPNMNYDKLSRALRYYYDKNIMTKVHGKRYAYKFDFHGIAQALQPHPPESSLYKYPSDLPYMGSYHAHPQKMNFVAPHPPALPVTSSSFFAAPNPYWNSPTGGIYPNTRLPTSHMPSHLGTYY
# Method in brief: as §1
# ELF1 = ELF1 (Homo sapiens, UniProt P32519 1-619); settings: protein: recombinant; tags: N-terminal GST; dsDNA, one strand shown
# Method in brief: as §1
# EHF = biological target: T5, EHF (Homo sapiens, UniProt Q9NZC4 1-300); settings: protein: recombinant; tags: N-terminal GST; dsDNA, one strand shown
# T5 sequence: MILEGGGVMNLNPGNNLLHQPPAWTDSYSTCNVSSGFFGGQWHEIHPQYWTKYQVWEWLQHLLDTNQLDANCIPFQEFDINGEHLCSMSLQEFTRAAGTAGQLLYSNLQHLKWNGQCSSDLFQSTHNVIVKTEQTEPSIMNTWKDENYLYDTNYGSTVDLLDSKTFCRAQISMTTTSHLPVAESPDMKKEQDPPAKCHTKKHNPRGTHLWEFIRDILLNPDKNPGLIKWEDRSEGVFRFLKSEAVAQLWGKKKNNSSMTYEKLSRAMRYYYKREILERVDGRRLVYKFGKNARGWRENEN
# Method in brief: as §1
# SPI1 = SPI1 (Homo sapiens, UniProt P17947 1-270); settings: protein: recombinant; tags: N-terminal GST; dsDNA, one strand shown
# Method in brief: as §1
# SPIB = SPIB (Homo sapiens, UniProt Q01892 1-262); settings: protein: recombinant; tags: N-terminal GST; dsDNA, one strand shown
# Method in brief: as §1
# ELK3 = biological target: T6, ELK3 (Homo sapiens, UniProt P41970 1-407); settings: protein: recombinant; tags: N-terminal GST; dsDNA, one strand shown
# T6 sequence: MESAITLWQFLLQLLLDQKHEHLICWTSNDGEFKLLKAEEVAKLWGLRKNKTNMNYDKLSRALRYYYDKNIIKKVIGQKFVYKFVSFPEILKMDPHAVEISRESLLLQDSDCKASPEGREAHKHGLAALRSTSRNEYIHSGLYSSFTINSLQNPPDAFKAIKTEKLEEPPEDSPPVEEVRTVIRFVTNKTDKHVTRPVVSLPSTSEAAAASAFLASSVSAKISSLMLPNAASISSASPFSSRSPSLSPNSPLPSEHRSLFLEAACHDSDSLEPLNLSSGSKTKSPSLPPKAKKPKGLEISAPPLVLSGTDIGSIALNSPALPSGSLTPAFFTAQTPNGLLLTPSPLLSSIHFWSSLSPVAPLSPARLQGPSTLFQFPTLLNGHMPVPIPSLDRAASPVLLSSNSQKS
# Method in brief: as §1
# FEV = biological target: T7, FEV (Homo sapiens, UniProt Q99581 1-238); settings: protein: recombinant; tags: N-terminal GST; dsDNA, one strand shown
# T7 sequence: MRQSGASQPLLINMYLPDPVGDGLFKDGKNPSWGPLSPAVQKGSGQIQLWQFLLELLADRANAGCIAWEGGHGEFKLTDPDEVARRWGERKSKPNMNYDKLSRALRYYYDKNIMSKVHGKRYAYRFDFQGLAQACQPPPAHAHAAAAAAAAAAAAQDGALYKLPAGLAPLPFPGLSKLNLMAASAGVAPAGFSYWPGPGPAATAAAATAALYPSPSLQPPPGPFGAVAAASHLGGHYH
# Method in brief: as §1
# ETV5 = ETV5 (Homo sapiens, UniProt P41161 1-510); settings: protein: recombinant; tags: N-terminal GST; dsDNA, one strand shown
# Method in brief: as §1
# HSF1 = HSF1 (Homo sapiens, UniProt Q00613 1-529); settings: protein: recombinant; tags: N-terminal GST; chain copies: 3; dsDNA, one strand shown
# Method in brief: as §1
# SPIC = biological target: T8, SPIC (Homo sapiens, UniProt Q8N5J4 1-248); settings: protein: recombinant; tags: N-terminal GST; dsDNA, one strand shown
# T8 sequence: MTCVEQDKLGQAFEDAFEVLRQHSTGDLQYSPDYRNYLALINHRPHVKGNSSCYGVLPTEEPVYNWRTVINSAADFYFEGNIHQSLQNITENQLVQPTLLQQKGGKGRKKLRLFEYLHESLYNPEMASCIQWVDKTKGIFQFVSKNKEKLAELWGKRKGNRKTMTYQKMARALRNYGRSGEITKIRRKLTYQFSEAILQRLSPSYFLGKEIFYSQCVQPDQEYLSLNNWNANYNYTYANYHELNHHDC
# Method in brief: as §1
# ELF4 = ELF4 (Homo sapiens, UniProt Q99607 1-663); settings: protein: recombinant; tags: N-terminal GST; dsDNA, one strand shown
# Method in brief: as §1
# ELK4 = biological target: T9, ELK4 (Homo sapiens, UniProt P28324-2 1-405); settings: protein: recombinant; tags: N-terminal GST; dsDNA, one strand shown
# T9 sequence: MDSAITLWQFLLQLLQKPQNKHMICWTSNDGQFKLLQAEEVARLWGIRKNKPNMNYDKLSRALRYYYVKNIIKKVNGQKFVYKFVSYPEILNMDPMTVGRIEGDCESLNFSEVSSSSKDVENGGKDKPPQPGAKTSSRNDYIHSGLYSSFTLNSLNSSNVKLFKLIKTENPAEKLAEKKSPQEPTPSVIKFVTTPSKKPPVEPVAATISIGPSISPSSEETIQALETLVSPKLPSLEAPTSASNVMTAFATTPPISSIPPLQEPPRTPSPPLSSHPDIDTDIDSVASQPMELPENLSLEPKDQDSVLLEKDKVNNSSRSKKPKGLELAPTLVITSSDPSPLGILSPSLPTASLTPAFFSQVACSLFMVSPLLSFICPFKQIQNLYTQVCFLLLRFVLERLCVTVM
# Method in brief: as §1
# ETV2 = biological target: T10, ETV2 (Homo sapiens, UniProt O00321 1-342); settings: protein: recombinant; tags: N-terminal GST; dsDNA, one strand shown
# T10 sequence: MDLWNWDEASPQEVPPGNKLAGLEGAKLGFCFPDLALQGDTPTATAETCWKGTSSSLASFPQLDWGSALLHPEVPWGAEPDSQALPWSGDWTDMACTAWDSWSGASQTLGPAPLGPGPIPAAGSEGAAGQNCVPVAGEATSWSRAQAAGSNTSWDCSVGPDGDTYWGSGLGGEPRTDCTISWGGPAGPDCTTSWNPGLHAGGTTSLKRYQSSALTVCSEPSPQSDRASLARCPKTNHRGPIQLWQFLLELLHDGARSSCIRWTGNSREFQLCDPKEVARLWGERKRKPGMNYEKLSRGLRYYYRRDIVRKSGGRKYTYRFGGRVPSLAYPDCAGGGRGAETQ
# Method in brief: as §1
# ELF3 = biological target: T11, ELF3 (Homo sapiens, UniProt P78545 1-371); settings: protein: recombinant; tags: N-terminal GST; dsDNA, one strand shown
# T11 sequence: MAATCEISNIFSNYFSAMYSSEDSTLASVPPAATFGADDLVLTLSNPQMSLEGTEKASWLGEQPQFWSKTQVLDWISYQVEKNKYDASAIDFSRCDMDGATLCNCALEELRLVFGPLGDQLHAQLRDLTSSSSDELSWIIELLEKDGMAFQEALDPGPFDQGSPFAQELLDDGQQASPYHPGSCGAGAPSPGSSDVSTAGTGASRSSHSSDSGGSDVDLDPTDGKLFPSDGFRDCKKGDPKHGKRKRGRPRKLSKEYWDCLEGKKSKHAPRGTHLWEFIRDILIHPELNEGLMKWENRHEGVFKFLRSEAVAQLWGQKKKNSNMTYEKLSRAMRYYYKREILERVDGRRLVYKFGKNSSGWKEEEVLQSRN
# Method in brief: as §1
# CRX = CRX (Homo sapiens, UniProt O43186 1-299); settings: protein: recombinant; tags: N-terminal GST; dsDNA, one strand shown
# Method in brief: as §1
# ETV1 = ETV1 (Homo sapiens, UniProt P50549 1-477); settings: protein: recombinant; tags: N-terminal GST; dsDNA, one strand shown
# Method in brief: as §1
# CRX, sequence (O43186 whole entry): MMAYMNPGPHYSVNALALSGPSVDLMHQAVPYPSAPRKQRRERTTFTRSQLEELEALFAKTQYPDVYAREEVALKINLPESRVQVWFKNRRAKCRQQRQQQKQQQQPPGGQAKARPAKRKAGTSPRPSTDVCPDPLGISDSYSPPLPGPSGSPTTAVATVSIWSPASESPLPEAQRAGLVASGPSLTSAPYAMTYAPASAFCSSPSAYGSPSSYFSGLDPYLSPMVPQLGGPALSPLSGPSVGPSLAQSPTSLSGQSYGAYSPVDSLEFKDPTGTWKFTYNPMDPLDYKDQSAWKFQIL
# HSF1, sequence (Q00613 whole entry): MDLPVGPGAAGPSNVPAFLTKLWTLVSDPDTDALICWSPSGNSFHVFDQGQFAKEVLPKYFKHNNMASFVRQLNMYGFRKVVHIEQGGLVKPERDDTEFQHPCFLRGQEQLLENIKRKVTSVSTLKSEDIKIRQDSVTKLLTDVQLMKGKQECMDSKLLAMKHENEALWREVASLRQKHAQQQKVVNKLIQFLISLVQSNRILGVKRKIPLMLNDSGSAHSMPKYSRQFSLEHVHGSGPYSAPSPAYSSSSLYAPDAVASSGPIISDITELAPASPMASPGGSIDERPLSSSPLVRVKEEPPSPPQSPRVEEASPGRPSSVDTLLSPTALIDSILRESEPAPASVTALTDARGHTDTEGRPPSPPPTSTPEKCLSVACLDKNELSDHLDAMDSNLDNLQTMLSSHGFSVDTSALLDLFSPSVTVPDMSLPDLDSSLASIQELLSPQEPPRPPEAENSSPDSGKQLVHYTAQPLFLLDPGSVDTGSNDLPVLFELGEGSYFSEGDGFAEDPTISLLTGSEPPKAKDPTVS
# ELF1, sequence (P32519 whole entry): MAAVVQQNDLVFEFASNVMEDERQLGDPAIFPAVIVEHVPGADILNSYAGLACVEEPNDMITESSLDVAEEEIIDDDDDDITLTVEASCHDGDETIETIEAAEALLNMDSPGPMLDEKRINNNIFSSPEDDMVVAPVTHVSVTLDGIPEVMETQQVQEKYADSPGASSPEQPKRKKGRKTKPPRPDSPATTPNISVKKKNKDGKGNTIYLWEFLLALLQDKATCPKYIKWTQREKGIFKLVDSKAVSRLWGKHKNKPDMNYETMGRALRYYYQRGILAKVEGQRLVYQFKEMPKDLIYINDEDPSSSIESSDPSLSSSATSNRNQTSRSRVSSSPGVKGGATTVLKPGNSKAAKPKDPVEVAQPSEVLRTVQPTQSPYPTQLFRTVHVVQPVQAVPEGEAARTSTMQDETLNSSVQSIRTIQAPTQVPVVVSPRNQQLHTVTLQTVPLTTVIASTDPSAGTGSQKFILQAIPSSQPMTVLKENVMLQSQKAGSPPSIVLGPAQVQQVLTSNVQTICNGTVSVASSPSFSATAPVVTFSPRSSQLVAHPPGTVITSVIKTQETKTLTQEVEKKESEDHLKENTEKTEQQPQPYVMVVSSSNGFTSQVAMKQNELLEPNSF
# ETV5, sequence (P41161 whole entry): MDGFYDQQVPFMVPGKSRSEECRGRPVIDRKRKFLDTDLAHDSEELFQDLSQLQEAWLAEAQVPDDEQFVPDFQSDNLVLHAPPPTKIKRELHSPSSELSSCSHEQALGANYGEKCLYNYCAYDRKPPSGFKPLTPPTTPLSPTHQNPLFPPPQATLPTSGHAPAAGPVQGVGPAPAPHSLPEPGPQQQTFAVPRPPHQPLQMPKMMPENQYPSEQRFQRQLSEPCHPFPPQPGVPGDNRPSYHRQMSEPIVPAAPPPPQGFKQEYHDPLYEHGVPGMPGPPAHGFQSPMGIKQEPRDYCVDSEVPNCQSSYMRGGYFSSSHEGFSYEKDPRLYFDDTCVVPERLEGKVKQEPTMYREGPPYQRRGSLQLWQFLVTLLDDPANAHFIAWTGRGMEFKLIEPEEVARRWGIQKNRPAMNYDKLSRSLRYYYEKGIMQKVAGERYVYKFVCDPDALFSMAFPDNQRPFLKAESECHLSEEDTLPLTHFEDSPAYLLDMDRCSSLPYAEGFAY
# ELF4, sequence (Q99607 whole entry): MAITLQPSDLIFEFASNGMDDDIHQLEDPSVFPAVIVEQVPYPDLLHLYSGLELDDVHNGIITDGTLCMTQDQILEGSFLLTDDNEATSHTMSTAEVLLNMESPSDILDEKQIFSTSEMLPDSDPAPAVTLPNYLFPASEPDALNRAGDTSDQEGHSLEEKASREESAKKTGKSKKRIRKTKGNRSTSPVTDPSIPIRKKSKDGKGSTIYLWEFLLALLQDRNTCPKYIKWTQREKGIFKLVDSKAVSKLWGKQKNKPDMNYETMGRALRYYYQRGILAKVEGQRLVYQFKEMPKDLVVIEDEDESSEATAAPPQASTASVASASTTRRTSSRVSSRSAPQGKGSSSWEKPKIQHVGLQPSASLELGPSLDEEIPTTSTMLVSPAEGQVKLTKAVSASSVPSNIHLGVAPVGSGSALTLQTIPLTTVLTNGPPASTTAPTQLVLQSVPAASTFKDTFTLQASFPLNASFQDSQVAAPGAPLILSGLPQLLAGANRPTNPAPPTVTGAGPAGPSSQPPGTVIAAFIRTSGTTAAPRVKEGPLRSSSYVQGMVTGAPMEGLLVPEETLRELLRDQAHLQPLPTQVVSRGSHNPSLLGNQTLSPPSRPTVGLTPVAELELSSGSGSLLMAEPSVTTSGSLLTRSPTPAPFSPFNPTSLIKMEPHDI
# ETV1, sequence (P50549 whole entry): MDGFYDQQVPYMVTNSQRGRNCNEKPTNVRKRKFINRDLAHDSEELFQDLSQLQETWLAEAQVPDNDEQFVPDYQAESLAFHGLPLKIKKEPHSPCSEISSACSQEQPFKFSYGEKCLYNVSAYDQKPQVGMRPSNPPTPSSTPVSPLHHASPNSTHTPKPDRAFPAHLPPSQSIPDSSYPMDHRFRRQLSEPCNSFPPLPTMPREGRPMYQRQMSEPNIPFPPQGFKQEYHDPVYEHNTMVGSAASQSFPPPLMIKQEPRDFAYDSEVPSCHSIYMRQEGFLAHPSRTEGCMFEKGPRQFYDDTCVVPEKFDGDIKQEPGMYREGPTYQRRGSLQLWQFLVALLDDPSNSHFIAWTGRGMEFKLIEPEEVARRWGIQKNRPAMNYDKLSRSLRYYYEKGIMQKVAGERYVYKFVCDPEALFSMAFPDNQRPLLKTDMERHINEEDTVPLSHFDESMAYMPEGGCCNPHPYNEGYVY
# SPIB, sequence (Q01892 whole entry): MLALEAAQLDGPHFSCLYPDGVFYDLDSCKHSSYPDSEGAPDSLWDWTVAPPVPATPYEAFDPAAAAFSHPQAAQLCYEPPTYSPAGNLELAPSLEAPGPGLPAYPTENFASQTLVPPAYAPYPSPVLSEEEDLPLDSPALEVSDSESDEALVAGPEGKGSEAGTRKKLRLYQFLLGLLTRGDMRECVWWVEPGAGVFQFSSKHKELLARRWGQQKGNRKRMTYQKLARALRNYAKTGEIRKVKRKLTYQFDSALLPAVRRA
sequence,measurement,setting,value
ATTCTA,binding signal,FLI1,"1.34 fold enrichment (6-mer frequency, TF over GST control)"
same,binding signal,ELK1,"1.21 fold enrichment (6-mer frequency, TF over GST control)"
same,binding signal,GABPA,"1.29 fold enrichment (6-mer frequency, TF over GST control)"
same,binding signal,ERG,"1.23 fold enrichment (6-mer frequency, TF over GST control)"
same,binding signal,ELF1,"1.3 fold enrichment (6-mer frequency, TF over GST control)"
same,binding signal,EHF,"1.21 fold enrichment (6-mer frequency, TF over GST control)"
same,binding signal,SPI1,"1.23 fold enrichment (6-mer frequency, TF over GST control)"
same,binding signal,SPIB,"1.22 fold enrichment (6-mer frequency, TF over GST control)"
same,binding signal,ELK3,"1.18 fold enrichment (6-mer frequency, TF over GST control)"
same,binding signal,FEV,"1.14 fold enrichment (6-mer frequency, TF over GST control)"
same,binding signal,ETV5,"1.16 fold enrichment (6-mer frequency, TF over GST control)"
same,binding signal,HSF1,"3.09 fold enrichment (6-mer frequency, TF over GST control)"
same,binding signal,SPIC,"1.26 fold enrichment (6-mer frequency, TF over GST control)"
same,binding signal,ELF4,"1.2 fold enrichment (6-mer frequency, TF over GST control)"
same,binding signal,ELK4,"1.32 fold enrichment (6-mer frequency, TF over GST control)"
same,binding signal,ETV2,"1.26 fold enrichment (6-mer frequency, TF over GST control)"
same,binding signal,ELF3,"1.24 fold enrichment (6-mer frequency, TF over GST control)"
same,binding signal,CRX,"1.84 fold enrichment (6-mer frequency, TF over GST control)"
same,binding signal,ETV1,"1.2 fold enrichment (6-mer frequency, TF over GST control)"
